Source: PubChem BioAssay (NCI)
This is part of a sample that, as a whole, favours compounds with a hit. Of some 83,000 tested, about 20% had one in any assay.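 In brief: 96-well plates, 48 h treatment, single concentration, percent growth endpoint.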 The source made the active and inactive calls. How the source made its calls: active means growth percent below 10; inactive means the rest.

Tested on: HL-60(TB) leukemia
Experiment: NCI-60 one-dose screen, 48 h (100 = growth as untreated, 0 = no growth, -100 = all killed)
Conditions: 10 µM unless noted

SMILES	growth
COc1cc(-c2csc(NC(=O)Nc3cc(C(F)(F)F)cc(C(F)(F)F)c3)n2)cc(OC)c1OC	12% (inactive)
CC1(C)CC[C@]2(C(=O)O)CC[C@]3(C)C(=CC[C@@H]4[C@@]5(C)C/C(=C/c6cccnc6)[C@H](O)C(C)(C)[C@@H]5CC[C@]43C)[C@@H]2C1	-8.82% [100 µM] (active)
COc1cc(-c2cc3ncccc3c3nc(OCCN(C)C)c4cccnc4c23)cc(OC)c1OC	36.9% (inactive)
CSc1nc(-c2cc3ccccc3o2)cc(-c2ccc(Cl)cc2)c1C#N	126% (inactive)
COc1ccc(-c2ccc(-c3ccc(C(=N)N)cn3)s2)cc1Cl	-55.3% (active)
Clc1ccc(-c2nc(C(Cl)Cl)nc3cc(-c4ccccc4)nn23)cc1	5.27% (active)
COC(=O)c1nc(-c2ccccc2)oc1S(=O)(=O)NCC(c1ccc(Cl)cc1)N1CCOCC1 (stereo not drawn)	4.12% (active)
COc1ccc2cc(-c3ccc(-c4ccc(C(=N)N)cc4)s3)ccc2c1	100% (inactive)
O=C(Nc1ccc(Cl)c([N+](=O)[O-])c1)Nc1nc2ccccc2s1	91.3% (inactive)
O=C1CCC(N2C(=O)c3cccc(NCCCCCCOc4ccc(Nc5nccc(Nc6ccccc6)n5)cc4)c3C2=O)C(=O)N1 (stereo not drawn)	87.2% (inactive)
CCC(=O)Nc1ccccc1C#C/C=C\C#Cc1ccccc1SC	-16.2% (active)
COc1ccc(C2CC(c3ccc4ccccc4c3)=NN2c2nc(O)c(C3=c4cc(Cl)ccc4=NC3=O)s2)cc1 (stereo not drawn)	-6.68% (active)
CCOC(=O)/C(=C(\C)N)C1CC(=O)NC1=O (stereo not drawn)	99.9% (inactive)
